Our source for the inhibition values is ChEMBL document CHEMBL1961873, “Compounds: GSK PKIS; Assays: Nanosyn kinase panel” (2012).

The target of assay [1] is Serine/threonine-protein kinase pim-2 (Homo sapiens) (UniProt Q9P1W9). As to conditions: at 1 µM.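 Also: each value is a mean of the inhibition measurements against the kinase.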
Assay [2] deals with Serine/threonine-protein kinase pim-3 (Homo sapiens) (UniProt Q86V86). To be noted: at 0.1 µM.
Assay [3] shares this target. To be noted: at 1 µM.
The target in assay [4] is T1, MAP kinase-activated protein kinase 5 (Homo sapiens) (UniProt Q8IW41).
T1 sequence (whole entry): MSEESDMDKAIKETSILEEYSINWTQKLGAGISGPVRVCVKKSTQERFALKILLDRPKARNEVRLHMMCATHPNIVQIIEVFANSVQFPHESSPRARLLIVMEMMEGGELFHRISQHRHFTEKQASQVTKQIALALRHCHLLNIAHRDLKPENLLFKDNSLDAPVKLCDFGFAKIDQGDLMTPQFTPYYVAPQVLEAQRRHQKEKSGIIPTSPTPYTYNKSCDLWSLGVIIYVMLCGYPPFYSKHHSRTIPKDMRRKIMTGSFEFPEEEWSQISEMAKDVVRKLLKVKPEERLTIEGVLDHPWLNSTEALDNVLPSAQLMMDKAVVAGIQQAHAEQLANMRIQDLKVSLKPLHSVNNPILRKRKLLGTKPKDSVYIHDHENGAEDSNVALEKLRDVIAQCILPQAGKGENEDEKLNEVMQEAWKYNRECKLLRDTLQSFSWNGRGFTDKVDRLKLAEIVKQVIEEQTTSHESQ
As to conditions: at 0.1 µM.

In assay [5] the target is T1, MAP kinase-activated protein kinase 5 (Homo sapiens). To be noted: at 1 µM.
For assay [6], the target named is Serine/threonine-protein kinase SIK1 (Homo sapiens) (UniProt P57059). As to conditions: at 0.1 µM.
Chain of Serine/threonine-protein kinase SIK1 (Homo sapiens) (P57059 whole entry): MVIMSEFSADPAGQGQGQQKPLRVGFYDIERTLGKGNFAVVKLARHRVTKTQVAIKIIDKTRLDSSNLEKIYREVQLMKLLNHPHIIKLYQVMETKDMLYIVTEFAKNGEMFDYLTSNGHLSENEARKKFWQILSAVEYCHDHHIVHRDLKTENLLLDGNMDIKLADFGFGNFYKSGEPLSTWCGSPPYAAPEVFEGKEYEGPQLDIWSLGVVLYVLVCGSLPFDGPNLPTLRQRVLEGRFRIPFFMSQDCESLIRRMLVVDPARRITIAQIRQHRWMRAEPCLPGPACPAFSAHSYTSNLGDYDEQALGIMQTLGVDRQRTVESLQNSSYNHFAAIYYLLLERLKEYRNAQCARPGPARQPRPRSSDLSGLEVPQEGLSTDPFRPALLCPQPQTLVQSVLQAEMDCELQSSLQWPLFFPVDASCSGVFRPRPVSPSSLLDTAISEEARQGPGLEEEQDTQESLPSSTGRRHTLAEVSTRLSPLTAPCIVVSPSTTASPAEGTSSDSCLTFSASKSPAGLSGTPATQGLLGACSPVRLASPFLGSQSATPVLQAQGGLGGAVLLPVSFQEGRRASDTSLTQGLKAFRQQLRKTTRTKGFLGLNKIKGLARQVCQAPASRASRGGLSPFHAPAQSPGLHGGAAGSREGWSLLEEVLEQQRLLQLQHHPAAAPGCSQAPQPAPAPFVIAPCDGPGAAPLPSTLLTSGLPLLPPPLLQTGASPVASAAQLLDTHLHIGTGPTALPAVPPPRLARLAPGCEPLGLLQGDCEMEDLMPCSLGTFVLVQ
Assay [7] has the same target. To be noted: at 1 µM.
Assay [8] concerns the target Serine/threonine-protein kinase SIK2 (Homo sapiens) (UniProt Q9H0K1). To be noted: at 0.1 µM.
Assay [9] has the same target. As to conditions: at 1 µM.
Assay [10] deals with T2, Serine/threonine-protein kinase TBK1 (Homo sapiens) (UniProt Q9UHD2).
T2 sequence (whole entry): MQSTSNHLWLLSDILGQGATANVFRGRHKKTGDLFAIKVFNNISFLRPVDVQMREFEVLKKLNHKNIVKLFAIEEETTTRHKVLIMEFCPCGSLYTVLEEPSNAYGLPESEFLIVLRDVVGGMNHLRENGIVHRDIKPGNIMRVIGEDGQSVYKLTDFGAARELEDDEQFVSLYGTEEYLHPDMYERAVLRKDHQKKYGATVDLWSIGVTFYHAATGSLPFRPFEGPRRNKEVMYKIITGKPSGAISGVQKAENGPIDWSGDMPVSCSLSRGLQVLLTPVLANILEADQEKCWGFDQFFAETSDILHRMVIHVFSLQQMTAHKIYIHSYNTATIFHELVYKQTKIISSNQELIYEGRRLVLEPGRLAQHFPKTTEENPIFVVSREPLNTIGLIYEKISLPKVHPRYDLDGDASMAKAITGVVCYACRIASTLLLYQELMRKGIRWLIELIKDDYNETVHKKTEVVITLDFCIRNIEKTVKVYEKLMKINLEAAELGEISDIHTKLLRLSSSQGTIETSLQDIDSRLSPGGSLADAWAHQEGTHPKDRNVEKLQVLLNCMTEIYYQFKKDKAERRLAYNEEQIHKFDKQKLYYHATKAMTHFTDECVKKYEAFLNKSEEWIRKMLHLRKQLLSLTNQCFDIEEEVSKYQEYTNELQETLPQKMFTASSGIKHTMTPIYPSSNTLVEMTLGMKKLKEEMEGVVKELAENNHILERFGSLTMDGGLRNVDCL
As to conditions: at 0.1 µM.

Assay [11] addresses T2, Serine/threonine-protein kinase TBK1 (Homo sapiens). To be noted: at 1 µM.
Assay [12] concerns the target T3, Testis-specific serine/threonine-protein kinase 1 (Homo sapiens) (UniProt Q9BXA7).
T3 sequence (whole entry): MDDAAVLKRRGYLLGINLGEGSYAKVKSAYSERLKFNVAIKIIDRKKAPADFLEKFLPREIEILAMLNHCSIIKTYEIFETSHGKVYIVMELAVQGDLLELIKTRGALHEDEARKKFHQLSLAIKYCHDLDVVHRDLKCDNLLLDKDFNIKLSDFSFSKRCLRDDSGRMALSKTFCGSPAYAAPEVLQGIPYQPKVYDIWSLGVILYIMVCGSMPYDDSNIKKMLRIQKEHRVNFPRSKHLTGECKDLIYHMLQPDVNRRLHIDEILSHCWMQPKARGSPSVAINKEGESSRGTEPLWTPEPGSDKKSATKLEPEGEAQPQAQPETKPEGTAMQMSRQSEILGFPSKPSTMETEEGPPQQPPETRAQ
As to conditions: at 0.1 µM.

The target of assay [13] is T3, Testis-specific serine/threonine-protein kinase 1 (Homo sapiens). To be noted: at 1 µM.
Assay [14] concerns the target T4, Testis-specific serine/threonine-protein kinase 2 (Homo sapiens) (UniProt Q96PF2).
T4 sequence (whole entry): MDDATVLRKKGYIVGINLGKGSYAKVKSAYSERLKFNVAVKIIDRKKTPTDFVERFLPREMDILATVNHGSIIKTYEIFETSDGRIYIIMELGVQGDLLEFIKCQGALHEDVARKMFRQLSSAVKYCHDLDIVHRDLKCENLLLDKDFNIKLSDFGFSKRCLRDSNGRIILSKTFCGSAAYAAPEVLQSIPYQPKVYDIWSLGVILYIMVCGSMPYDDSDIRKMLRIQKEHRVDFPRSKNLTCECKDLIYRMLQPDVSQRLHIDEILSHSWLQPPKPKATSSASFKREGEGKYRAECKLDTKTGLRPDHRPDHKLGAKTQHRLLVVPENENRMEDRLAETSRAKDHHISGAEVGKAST
As to conditions: at 0.1 µM.

Assay [15] deals with T4, Testis-specific serine/threonine-protein kinase 2 (Homo sapiens). As to conditions: at 1 µM.
For assay [16], the target named is Casein kinase I isoform alpha (Homo sapiens) (UniProt P48729). To be noted: at 0.1 µM.
Chain of Casein kinase I isoform alpha (Homo sapiens) (P48729 2-337 limits assumed): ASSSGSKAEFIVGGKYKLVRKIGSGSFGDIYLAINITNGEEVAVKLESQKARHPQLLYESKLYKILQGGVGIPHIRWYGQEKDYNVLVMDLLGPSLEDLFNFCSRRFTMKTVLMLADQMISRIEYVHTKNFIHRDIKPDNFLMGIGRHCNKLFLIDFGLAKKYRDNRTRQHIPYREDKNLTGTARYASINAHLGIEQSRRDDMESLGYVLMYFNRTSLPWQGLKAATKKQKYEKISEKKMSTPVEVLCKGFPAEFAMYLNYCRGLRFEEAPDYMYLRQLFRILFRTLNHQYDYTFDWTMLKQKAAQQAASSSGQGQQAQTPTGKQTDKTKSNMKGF
Assay [17] shares this target. To be noted: at 1 µM.
In assay [18] the target is Casein kinase I isoform gamma-1 (Homo sapiens) (UniProt Q9HCP0). To be noted: at 0.1 µM.
Chain of Casein kinase I isoform gamma-1 (Homo sapiens) (Q9HCP0 whole entry, looked up, canonical isoform): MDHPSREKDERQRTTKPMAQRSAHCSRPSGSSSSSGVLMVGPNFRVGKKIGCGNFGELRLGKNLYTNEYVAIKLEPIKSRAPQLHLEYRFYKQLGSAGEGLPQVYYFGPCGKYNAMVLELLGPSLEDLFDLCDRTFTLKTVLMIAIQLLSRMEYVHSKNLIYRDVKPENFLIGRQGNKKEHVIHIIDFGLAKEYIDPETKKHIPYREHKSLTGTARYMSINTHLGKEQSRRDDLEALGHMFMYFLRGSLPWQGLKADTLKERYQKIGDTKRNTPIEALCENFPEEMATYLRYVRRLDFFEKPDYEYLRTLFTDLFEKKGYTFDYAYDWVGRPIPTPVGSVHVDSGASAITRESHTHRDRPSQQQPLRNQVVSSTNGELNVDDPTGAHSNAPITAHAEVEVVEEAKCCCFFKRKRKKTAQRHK
Assay [19] has the same target. To be noted: at 1 µM.
Assay [20] concerns the target Casein kinase I isoform gamma-2 (Homo sapiens) (UniProt P78368). As to conditions: at 0.1 µM.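 Also: values are mean inhibition figures reported as part of the GSK PKIS dataset.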

Each structure is given as a SMILES string.

Chain of Serine/threonine-protein kinase pim-2 (Homo sapiens) (Q9P1W9 whole entry, looked up): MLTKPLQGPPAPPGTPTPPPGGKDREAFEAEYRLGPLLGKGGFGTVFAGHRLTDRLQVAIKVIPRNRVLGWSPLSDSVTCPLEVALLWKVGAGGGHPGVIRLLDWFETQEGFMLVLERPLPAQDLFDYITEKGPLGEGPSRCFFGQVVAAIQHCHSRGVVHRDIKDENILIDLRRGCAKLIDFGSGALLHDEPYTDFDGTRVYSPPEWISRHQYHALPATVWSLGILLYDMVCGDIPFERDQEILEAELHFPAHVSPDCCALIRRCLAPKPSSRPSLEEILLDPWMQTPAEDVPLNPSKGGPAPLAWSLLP
Chain of Serine/threonine-protein kinase SIK2 (Homo sapiens) (Q9H0K1 whole entry, looked up): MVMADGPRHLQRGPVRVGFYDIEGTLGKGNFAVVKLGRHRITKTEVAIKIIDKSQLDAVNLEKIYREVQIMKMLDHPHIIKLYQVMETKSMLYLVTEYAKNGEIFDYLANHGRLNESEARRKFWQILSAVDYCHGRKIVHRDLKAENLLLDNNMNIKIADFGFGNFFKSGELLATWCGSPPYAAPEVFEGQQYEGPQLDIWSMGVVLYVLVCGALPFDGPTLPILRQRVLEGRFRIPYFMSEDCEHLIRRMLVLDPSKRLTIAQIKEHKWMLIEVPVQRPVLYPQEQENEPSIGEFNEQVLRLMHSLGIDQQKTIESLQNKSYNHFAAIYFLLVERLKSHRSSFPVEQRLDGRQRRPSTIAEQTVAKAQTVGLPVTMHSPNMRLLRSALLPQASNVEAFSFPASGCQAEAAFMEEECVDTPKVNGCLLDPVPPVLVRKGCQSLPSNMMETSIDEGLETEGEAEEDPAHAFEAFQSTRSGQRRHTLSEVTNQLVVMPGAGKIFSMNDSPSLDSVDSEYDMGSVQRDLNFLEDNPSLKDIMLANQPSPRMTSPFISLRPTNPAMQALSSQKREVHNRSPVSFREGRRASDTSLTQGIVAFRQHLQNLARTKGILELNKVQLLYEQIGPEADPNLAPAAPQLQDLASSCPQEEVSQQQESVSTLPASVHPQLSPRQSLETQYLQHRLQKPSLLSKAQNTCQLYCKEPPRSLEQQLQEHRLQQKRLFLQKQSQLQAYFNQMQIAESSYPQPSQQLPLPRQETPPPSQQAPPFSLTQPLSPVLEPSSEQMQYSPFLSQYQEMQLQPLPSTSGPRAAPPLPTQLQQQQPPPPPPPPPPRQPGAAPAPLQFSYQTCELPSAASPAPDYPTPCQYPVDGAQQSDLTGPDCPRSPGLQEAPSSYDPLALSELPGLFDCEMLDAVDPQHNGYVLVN
Chain of Casein kinase I isoform gamma-2 (Homo sapiens) (P78368 whole entry, looked up, canonical isoform): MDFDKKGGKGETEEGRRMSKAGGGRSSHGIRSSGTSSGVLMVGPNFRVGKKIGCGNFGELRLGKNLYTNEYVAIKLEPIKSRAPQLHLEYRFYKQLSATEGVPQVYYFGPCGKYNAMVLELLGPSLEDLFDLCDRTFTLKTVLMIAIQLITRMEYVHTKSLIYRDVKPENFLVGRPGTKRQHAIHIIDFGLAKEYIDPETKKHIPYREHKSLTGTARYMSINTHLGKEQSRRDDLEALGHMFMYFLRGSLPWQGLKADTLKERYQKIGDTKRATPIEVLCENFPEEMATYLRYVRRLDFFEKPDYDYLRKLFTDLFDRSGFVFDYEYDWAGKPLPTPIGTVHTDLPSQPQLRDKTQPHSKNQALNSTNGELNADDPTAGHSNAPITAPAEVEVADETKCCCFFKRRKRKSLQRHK

On to `C[C@@H](Oc1cc(-n2cnc3ccc(OC[C@@H](O)CO)cc32)sc1C(N)=O)c1ccccc1Cl`, for which the inhibition is 1.97% in [1]; 2.99% in assay [2]; 22.2% in assay [3]; -0.57% in [4]; -0.59% in assay [5]; -2.64% in assay [6]. Besides, the inhibition in [7] was 6.54%; in assay [8], 4.2%; in assay [9], 10.6%; in [10], 0.21%; in assay [11] it was -0.29%; in assay [12] it was 0.57%. For the same compound, the inhibition was 1.14% in assay [13]; -0.99% in assay [14]; 0.82% in [15]; 2.6% in assay [16]; 3.43% in assay [17]; -1.5% in assay [18]. The inhibition in [19] was 2.39%; in assay [20], -1.3%.
In the case of `Cc1cc(-c2ccccn2)cc(C)c1/C=C/c1cncc(-c2nn[nH]n2)c1`, the inhibition is -0.15% in assay [1]; 1.13% in assay [2]; 3.53% in [3]; 1.22% in [4]; 1.42% in assay [5]; 18.9% in assay [6]. For the same compound, the inhibition in assay [7] was 74.7%; in assay [8] it was 5.34%; in assay [9], 21.5%; in assay [10] it was 3.59%; in assay [11], 2.21%; in assay [12], 4.23%. For the same compound, the inhibition in [13] was 4.46%; in assay [14] it was 1.85%; in [15], 2.37%; in [16] it was 3.47%; in [17], 7.87%; in assay [18] it was 6.09%. The inhibition in assay [19] was 4.39%; in assay [20], 2.75%.
Take `COc1cc2ncnc(Nc3ccc4c(cnn4Cc4ccccc4)c3)c2cc1OC`: the inhibition is 2.31% in assay [1]; -0.75% in [2]; 1.06% in [3]; 0.57% in assay [4]; 0.85% in assay [5]; 4.47% in assay [6]. Further, the inhibition in [7] was 5.69%; in assay [8], 4.37%; in assay [9] it was 3.7%; in assay [10], 0.22%; in [11], 1.45%; in [12] it was 2.62%. Further, the inhibition in assay [13] is 3.63%; in [14], 0.21%; in assay [15], 0.75%; in assay [16] it was 1.02%; in [17], 1.16%; in assay [18], 1.64%. Moreover, the inhibition in assay [19] was 2.33%; in assay [20] it was 1.06%.
As to `NC(=O)c1sc(-n2cnc3ccccc32)cc1OCc1ccccc1Br`, the inhibition is 0.78% in assay [1]; -1.03% in assay [2]; 3.81% in assay [3]; 1.15% in assay [4]; 0.91% in assay [5]; 4.47% in [6]. Also, the inhibition in assay [7] was 13.6%; in assay [8], 3.55%; in assay [9] it was 9.83%; in [10], 0.38%; in [11], 2.68%; in assay [12], 3.19%. The inhibition is 4.53% in assay [13]; 0.6% in assay [14]; 1.24% in assay [15]; 2.22% in assay [16]; 7.23% in assay [17]; 3.55% in assay [18]. For the same compound, the inhibition in assay [19] came out at 5.15%; in assay [20], 3.34%.
Turning to `CN1CCN(C(=O)c2ccc(NC(=O)Nc3ccc(N(C)c4ccnc(Nc5ccc(CS(C)(=O)=O)cc5)n4)cc3)cc2)CC1`, the inhibition in assay [1] was -0.35%; in [2] it was 0.13%; in assay [3], 2.14%; in assay [4], 1.17%; in assay [5] it was 1.29%; in assay [6], 3.16%. Besides, the inhibition was 17.6% in [7]; -0.55% in assay [8]; 17.4% in [9]; 2.62% in assay [10]; 12.6% in assay [11]; 0.02% in assay [12]. Further, the inhibition was 1.8% in [13]; 0.71% in [14]; 0.35% in assay [15]; 0.51% in [16]; 2.95% in [17]; 1.88% in [18]. Also, the inhibition is 2.79% in [19] and 1.94% in [20].
`CCS(=O)(=O)c1ccc(OC)c(Nc2ncc(-c3cccc(OC)c3)o2)c1`: the inhibition in assay [1] is 0.96%; in [2], -0.8%; in [3], -0.55%; in assay [4], 0.94%; in assay [5], -0.22%; in [6], 6.26%. The inhibition in assay [7] stood at 28.6%; in [8] it was 8.33%; in assay [9], 31.2%; in [10] it was 0.69%; in assay [11], 9.22%; in [12] it was 1.15%. Moreover, the inhibition in assay [13] was -0.25%; in [14], 1.31%; in [15] it was -3.49%; in assay [16] it was 1.44%; in assay [17] it was 6.31%; in assay [18], 2.59%. Moreover, the inhibition in assay [19] amounted to 6.2%; in assay [20], 1.91%.
